From PubChem BioAssay
TDP1 cell noCPT – qHTS for Inhibitors of human tyrosyl-DNA phosphodiesterase 1 (TDP1): qHTS in cells in absence of CPT; 420,000 compounds, 15% hits; AID 686978, 2013; DT40 Tdp1-/- hTDP1 cells, no CPT, ATP luminescence, 48 h; Potency, µM (titrated, usually from 46.2 µM), for the others: at the top dose activity change, negative = growth inhibition, actives largely listed as inhibitors; also: potency is read from the fitted curve at half-maximal effect; % is scaled to controls: 0 for no effect and ±100 for the full control effect; nearly all actives have a fitted effect of over 55% in size
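Readout: luminescence from CellTiter-Glo after 30 min in the dark at RT. Cells: DT40 Tdp1-/- with stable hTDP1, 400/well. Exposure: compounds alone, ≥48 hr, 37 °C.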
TDP1 cell CPT – growth inhibition of DT40 Tdp1-/-;hTDP1 cells with camptothecin (screen for TDP1 inhibitors); chicken DT40 Tdp1-/-;hTDP1 cells + 20 nM CPT, ATP luminescence, 48 h; Potency, µM (doses to about 46.2 µM), inactives show top-dose activity change, negative = growth inhibition, usual class: inhibitors; 420,000 compounds, 12% hits; AID 686979; also: potency is read from the fitted curve at half-maximal effect; % is scaled to controls: 0 for no effect and ±100 for the full control effect; nearly all actives have a fitted effect of over 55% in size
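Chicken DT40 Tdp1-/- cells complemented with human TDP1, 400 cells/well, exposed to compounds plus 20 nM camptothecin for at least 48 h at 37 C; viability read as ATP content by CellTiter-Glo luminescence.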
TDP1 inh – TDP1 (human) enzyme inhibition. Potency, µM (series often up to 130 µM), for the others: at the highest dose activity change, negative = inhibition, hits mostly inhibitors. recombinant TDP1, AlphaScreen DNA substrate cleavage. 350,000 compounds, 0.28% hits; also: potency is read from the fitted curve at half-maximal effect; % is scaled to controls: 0 for no effect and ±100 for the full control effect; nearly all actives have a fitted effect of over 40% in size
Target sequence (Q9NUW8 whole entry, looked up): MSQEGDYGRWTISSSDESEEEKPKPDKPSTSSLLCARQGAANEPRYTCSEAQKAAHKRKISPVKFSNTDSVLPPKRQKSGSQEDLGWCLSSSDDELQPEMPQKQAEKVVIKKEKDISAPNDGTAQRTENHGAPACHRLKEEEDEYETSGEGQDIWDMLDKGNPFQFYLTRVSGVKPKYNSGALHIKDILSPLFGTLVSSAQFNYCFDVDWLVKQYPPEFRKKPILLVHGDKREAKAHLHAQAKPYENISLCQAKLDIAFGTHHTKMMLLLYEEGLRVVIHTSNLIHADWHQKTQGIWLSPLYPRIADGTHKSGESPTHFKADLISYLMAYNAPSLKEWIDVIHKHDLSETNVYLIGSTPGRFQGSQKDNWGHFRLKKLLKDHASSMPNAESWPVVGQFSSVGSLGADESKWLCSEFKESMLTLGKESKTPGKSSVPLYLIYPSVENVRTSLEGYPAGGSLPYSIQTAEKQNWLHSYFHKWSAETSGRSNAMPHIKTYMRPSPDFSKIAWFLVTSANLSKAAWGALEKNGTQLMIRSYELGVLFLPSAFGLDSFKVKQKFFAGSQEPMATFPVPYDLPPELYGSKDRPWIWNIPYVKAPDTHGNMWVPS
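Compounds were preincubated with Tdp1 (1 nM final) for 15 min at room temperature before substrate (15 nM final) started a 5 min reaction; beads (10 ug/ml final) were then added for 10 min before AlphaScreen detection.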
TGFb inhibitor – blocks TGF-b signaling. HepG2 CAGA-GFP TGF-b/SMAD3 reporter, GFP fluorescence, 18 h; TGF-beta stimulated, 500 pg/mL final. Potency, µM (series often up to 46.1 µM), for the others: at the top dose activity, negative = inhibition, hits mostly inhibitors. 410,000 compounds, 1.2% hits; also: potency is read from the fitted curve at half-maximal effect; % is scaled to controls: 0 for no effect and ±100 for the full control effect; nearly all actives have a fitted effect of over 65% in size
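First, reporter cells (HEPG2 CAGA-GFP) rested 2 h at 37 degrees C. Next, compounds were pinned in and TGF-beta added to 500 pg/mL final. After 18 h, GFP was imaged per cell and summed per well.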
HepG2 viability – counter-screen for TGF-b inhibitors: cytotoxicity in HepG2 cells. 410,000 compounds, 0.76% hits. AID 588856. Potency, µM (series often up to 46.1 µM), for inactives: top-dose activity change, negative = cytotoxicity, usual class: cytotoxic. HepG2 CAGA-GFP viability, ATP luminescence, 18 h; also: potency is read from the fitted curve at half-maximal effect
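CellTiter-Glo luminescence gave cytotoxicity after 18 hours at 37 degrees C. The cells were HepG2 CAGA-GFP in 1% FBS DMEM, stimulated with 500 pg/mL TGF-beta after compound addition. %Activity was normalised to no-cell wells (complete cell-killing) and DMSO (no toxicity), and curves were fitted and classified.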
IL1B secr inh – inhibitors of inflammasome signaling (IL-1 beta secretion). THP-1 LPS/ATP IL-1B secretion, AlphaLISA, 16 h; active compounds read low. activity change, % at 57.5 µM. 360,000 compounds, 4.7% hits; in the data active = activity change below about -50%; inconclusive = mostly about -30% to -49%; also: % is scaled to controls: 0 for no effect and ±100 for the full control effect
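THP-1 cells pretreated 1 hr with compounds (up to 57.5 uM final), then stimulated with LPS (250 ng/mL final) plus ATP (1.25 mM final); secreted IL-1B measured by AlphaLISA after 16 hr, decreased signal indicating inhibition.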
Active calls of the source: *; i = inactive; ? = inconclusive; . = no result shown; [ ] = remark or other dose. In the library only some 19% were active in any assay of this set; here they are far more common. Unless noted, calls follow the shape of the dose curve; as a rule, active = well fitted curve in the direction sought with a large enough effect; inconclusive = small, poorly fitted or top-dose-only effect, or another doubt; inactive = no such curve, though single readings can be large; an effect the other way counts as inactive or inconclusive.

SMILES | TDP1 cell noCPT | TDP1 cell CPT | TDP1 inh | TGFb inhibitor | HepG2 viability | IL1B secr inh
COc1cccc(C2=Nn3c(nnc3-c3cccc(OC)c3OC)SC2)c1 | . | . | 10.9% | . | . | .
COc1ccc(-c2c3c(=O)n(C)c(=O)n(C)c3c3n2-c2ccccc2NC3c2ccco2)cc1 (configuration not stated) | ? | 14.6µM* | 8.6% | -7.5% | -36.9% | .
CC(C)CCN(C)C1CCN(S(=O)(=O)c2cccc(C(F)(F)F)c2)CC1 | -21.1% | -10.4% | 0.0% | -13.2% | -42.9% | -52.7*
O=C(Nc1ccc(Cc2ccncc2)cc1)c1ccc(S(=O)(=O)N2CCCC2)cc1 | 10.3µM* | 13µM* | 2.7% | -4.6% | -19.0% | -95.9*
CCCc1nc(C(C)(C)O)c(C(=O)OCc2oc(=O)oc2C)n1Cc1ccc(-c2ccccc2-c2nn[nH]n2)cc1 | ? | -28.7% | 20.3%[56.1 µM] | . | . | .
CCCCCCn1cc(C(=O)OCC)c(=O)c2cc(F)c(F)cc21 | 23.1µM* | ? | 4.2% | 3.5% | -22.6% | ?
COc1cccc(CNC(=O)Cn2cc3c(n2)-c2c(oc(C(=O)N4CCOCC4)c2C)CC3)c1 | 20.6µM* | 18.4µM* | 10.3% | -18.4% | -13.0% | .
Cc1nc2ccc(NC(=O)c3ccccc3)cc2s1 | 16.3% | ? | 4.8% | -4.1% | -6.3% | -12.4
COCCn1nnnc1C(C(C)C)N(Cc1ccccc1)Cc1cc2cc(OC)ccc2[nH]c1=O (configuration not stated) | 16.4µM* | ? | 4.7% | ? | -5.6% | -55.8*
COc1ccc(C2CC(C(F)(F)F)n3nc(C(=O)O)c(Br)c3N2)cc1 (configuration not stated) | -31.0% | 5.7% | 8.8% | -12.5% | -6.2% | 25.1
COC(=O)C(C(=O)OC)c1ccccc1NS(=O)(=O)c1c(C)cc(C)cc1C | 20.6µM* | 16.4µM* | . | . | . | 34.2
CS(=O)(=O)N(CC(O)CON=C1c2ccccc2-c2ccccc21)c1ccc(F)cc1 (configuration not stated) | ? | -22.0% | 4.1% | 17.8µM* | -23.6% | -5.8
COc1ccc(/C(C)=N/OCC(=O)N2CC3(C)CC2CC(C)(C)C3)cc1 (configuration not stated) | ? | ? | -0.6% | -23.2% | -37.4% | -78.2*
COc1cccc(C2C(C#N)=C(N)N(N(C)C)C3=C2C(=O)CCC3)c1 (configuration not stated) | 10.3% | -14.3% | . | -7.9% | -4.6% | -10.4
CC(C)(C)NCC(O)COc1cccc2c1CCC(=O)N2 (configuration not stated) | 13.3% | 11.7% | . | 13.8% | -0.9% | 31.0
Cc1cc(C)cc(OCC(=O)OC/C(O)=C(\C#N)c2nc3ccccc3[nH]2)c1 | 20.6µM* | ? | 0.0% | -5.6% | -0.7% | -97.8*
COc1ccccc1NC(=O)c1ccc(SCC(=O)NCc2ccccc2Cl)c([N+](=O)[O-])c1 | ? | ? | 2.3% | 2.2% | -27.4% | 15.4
COc1ccc(CNC(=S)N/N=C(\C)c2ccc(OC)cc2)cc1 | 5.17µM* | 11.6µM* | 11.2% | ? | -14.2% | 31.1
COc1ccc(O[C@H]2C=C[C@@H](c3ccccc3)O[C@H]2CO/N=C2/[C@H]3O[C@@H]3[C@@H](O)[C@H]3[C@H]2CCn2c(=O)n(-c4ccccc4)c(=O)n23)cc1 | . | . | 9.0%[21 µM] | . | . | .
Cc1cccc(C)c1NC(=O)C(C1CC1)n1c(=O)c(-c2ccccc2)nc2ccccc21 (configuration not stated) | ? | ? | . | . | . | -6.7
O=C(CSc1c2c(nc3ccccc13)CCC2)Nc1ccc(F)cc1 | ? | ? | 7.0% | ? | -18.9% | .
O=C(NCc1ccco1)C1CCN(C(=O)c2cc3sccc3n2Cc2ccc(Cl)cc2)CC1 | ? | 18.4µM* | 6.6% | ? | -32.9% | -86.5*
CC#CCN1c2ccccc2[C@]23C[C@@H](C(=O)OC)N(C(=O)c4cc(C)oc4C)C2=NC(C(=O)OC)=C(C(=O)OC)[C@H]13 | ? | -0.7% | 8.3%[12.3 µM] | -1.3% | -11.1% | -20.9
CCCCN(C)S(=O)(=O)c1ccc(C(=O)N=c2sc3cc(NC(C)=O)ccc3n2C)cc1 | -85.6% | ? | -0.6% | -2.7% | 20.8% | 5.5
COC(=O)N1CCCc2cc(S(=O)(=O)NCc3ccccc3)ccc21 | . | . | 5.8% | 8.6% | -24.1% | .
SMILES | TDP1 cell noCPT | TDP1 cell CPT | TDP1 inh | TGFb inhibitor | HepG2 viability | IL1B secr inh
CC(C)(C)N1C(=O)[C@H]2[C@H]3[C@H](O)[C@H](O)C/C(=N/OCc4ccccc4)[C@H]3CC[C@@H]2C1=O | . | . | 5.8%[21 µM] | . | . | .
Fc1ccc2c(c1)-c1nc(-c3ccccc3)cc(-c3ccccc3)c1CO2 | -26.9% | ? | 3.2% | 18.1% | -1.1% | .
CCOc1cccc(NC(=O)c2ccc(S(=O)(=O)N(C)C)cc2)c1 | ? | ? | 3.1% | 8.9% | -20.5% | -8.2
O=C(Cc1coc2ccc3ccccc3c12)Nc1nccs1 | ? | 14.6µM* | 2.8% | -3.0% | -14.7% | 26.2
Cc1ccc(-n2ncc3c(N4CCN(c5ccccc5)CC4)ncnc32)cc1C | 13µM* | ? | 5.2% | 2.3% | 3.5% | .
CC(C)(C)c1ccc(S(=O)(=O)Nc2cccc(C3OCCCO3)c2)cc1 | 14.6µM* | 14.6µM* | 0.0% | 0.0% | -1.9% | 0.0
